# Measurements: paper PMC5540273 (PLoS ONE, 2017)
# Tested on: T1, p38-alpha
# T1 construct: gene MAPK14
# Conditions: concentration: 1 μM, replicates: in singlicate; n = 1
# 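Note: KINOMEscan kinase panel screen.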
row,SMILES,%Inh [%]
1,Nc1nc(N)c2nc(-c3ccccc3)[nH]c2n1 [SKF-12778],0
2,COc1cc2nccc(Nc3cccc(Oc4ccccc4)c3)c2cc1OC.Cl [GW284543],0
3,CCc1ccc(-c2ccc3c(c2)-c2nn(C)cc2S(=O)(=O)N3C)cc1,0
4,CCCC(=O)Nc1n[nH]c2ncc(-c3cccc4ccccc34)cc12 [SB-642057],14
5,CCC(=O)c1c(-c2ccccc2)c2cc(Cl)ccc2c(=O)n1Cc1cc(S(C)(=O)=O)n(CC(F)F)n1,10
6,Nc1ncnc2c1ncn2-c1cccc(F)c1 [SKF-97560],0
7,Cc1c(Cn2c(C)nn3c(=O)cc(N4CCO[C@H](C)C4)nc23)cccc1C(F)(F)F [GSK2373690],0
8,COc1cc(Nc2nccc(N3CCC(NC(=O)C4COc5ccccc5O4)C3)n2)cc(OC)c1OC (centres unmarked) [GSK1379761],26
9,Cc1ccccc1COc1cc(-n2cnc3cc(Cl)ccc32)sc1C(N)=O [GW813349],0
10,Cc1ccc(-c2ccc3c(ccc4sc5c(c43)NC[C@@H](C)N=C5N(C)C)n2)cn1,0
11,Fc1cccc(CSc2nnc(-c3ccc4c(c3)CCO4)o2)c1,0
12,CN1C(=O)C(Nc2cc(Cl)c(O)c(Cl)c2)=C(c2ccc(Cl)cc2)C1=O [SB-404321],2
13,CCC(=O)c1c(-c2ccccc2)c2cc(Cl)ccc2c(=O)n1Cc1ccc(C(=O)O)cc1,23
14,COc1cc(Nc2nccc(N3CCC(NC(=O)C(C)c4ccc(Cl)cc4)C3)n2)cc(OC)c1OC (centres unmarked) [GSK1379757],10
15,C[C@@H]1CC[C@H](C(=O)NC2CCCCC2)CN1c1cc(-c2ccc3c(N)n[nH]c3c2)nc(N)n1 [GSK2291363],36
16,COc1ccc(-c2coc3ccc(-c4nnc(SCc5cccc(C#N)c5)o4)cc23)cc1,5
17,CCS(=O)c1ccc(-c2coc3ccc(-c4nnc(C)o4)cc23)cc1 (centres unmarked),0
18,Cc1cc(Nc2nc(-c3cccc(C)n3)nc3ccccc23)ccn1 [GW872411],20

row,SMILES,%Inh [%]
1,COC(=O)c1c(-c2ccccc2)c2cc(Br)ccc2c(=O)n1Cc1ccc(S(C)(=O)=O)cc1,17
2,Nc1nccc2scc(-c3ccc4c(c3)CCN4C(=O)Cc3ccccc3)c12 [GSK2576924],0
3,O=C(NCCNc1ccnc(Nc2ccc(F)cc2)n1)Nc1ccc2c(c1)OCO2 [GSK1379882],19
4,COC(=O)c1c(-c2ccccc2)c2cc(Br)ccc2c(=O)n1Cc1ccc(NC(=O)CCC(=O)O)cc1,5
5,Nc1ncnc2c1ncn2-c1ccc(Cl)cc1 [AH2635],32
6,O=C(Nc1n[nH]c2cc(-c3ccccc3F)ccc12)C1CC1 [SB-733371],4
7,Nc1n[nH]c2nnc(-c3ccccc3)c(-c3ccccc3)c12 [GW554060],0
8,FC(F)(F)c1ccc(-c2ncn(CCCN3CCOCC3)c2-c2ccncc2)cc1 [SB-217780],25
9,COc1ccc(-n2cnc3c(N)ncnc32)cc1 [SKF-97236],0
10,CCC(=O)c1c(-c2ccccc2)c2cc(Cl)ccc2c(=O)n1Cc1cc(C(=O)NC2CC2)n(C)n1,16
11,CCC(=O)c1c(-c2ccccc2)c2cc(Cl)ccc2c(=O)n1Cc1cc(S(C)(=O)=O)n(CCC(C)(C)O)n1,16
12,COC(=O)c1c(-c2ccccc2)c2cc(C)ccc2c(=O)n1Cc1ccccc1,8
13,COc1cc(Nc2ccnc3ccc(C(F)(F)F)cc23)cc(OC)c1OC [GW577382],30
14,COc1ccc(-c2cc3c(C)nc(N)nc3n([C@H]3CC[C@H](OCCO)CC3)c2=O)cn1,0
15,Cc1nnc(-c2ccc3ncn(-c4ccc(S(C)=O)cc4)c3c2)o1 (centres unmarked),0
16,COc1cc2ncn(-c3cc(OCc4ccc(S(C)(=O)=O)cc4)c(C(N)=O)s3)c2cc1OC [GW869979],1
17,CCC(=O)c1c(-c2ccccc2)c2cc(Cl)ccc2c(=O)n1Cc1cc(S(C)(=O)=O)n(CC(N)=O)n1,0

# Tested on: T2, p38-beta
# T2 construct: gene MAPK11
# Conditions: concentration: 1 μM, replicates: in singlicate; n = 1
row,SMILES,%Inh [%]
1,Nc1nc(N)c2nc(-c3ccccc3)[nH]c2n1 [SKF-12778],7
2,COc1cc2nccc(Nc3cccc(Oc4ccccc4)c3)c2cc1OC.Cl [GW284543],0
3,CCc1ccc(-c2ccc3c(c2)-c2nn(C)cc2S(=O)(=O)N3C)cc1,12
4,O=C(NCc1cccs1)c1cc(C(=O)c2c(Cl)cccc2Cl)c[nH]1 [GW823670],9
5,CCCC(=O)Nc1n[nH]c2ncc(-c3cccc4ccccc34)cc12 [SB-642057],4
6,CCC(=O)c1c(-c2ccccc2)c2cc(Cl)ccc2c(=O)n1Cc1cc(S(C)(=O)=O)n(CC(F)F)n1,2
7,Nc1ncnc2c1ncn2-c1cccc(F)c1 [SKF-97560],0
8,Cc1c(Cn2c(C)nn3c(=O)cc(N4CCO[C@H](C)C4)nc23)cccc1C(F)(F)F [GSK2373690],0
9,COc1cc(Nc2nccc(N3CCC(NC(=O)C4COc5ccccc5O4)C3)n2)cc(OC)c1OC (centres unmarked) [GSK1379761],0
10,Cc1ccccc1COc1cc(-n2cnc3cc(Cl)ccc32)sc1C(N)=O [GW813349],5
11,Cc1ccc(-c2ccc3c(ccc4sc5c(c43)NC[C@@H](C)N=C5N(C)C)n2)cn1,0
12,Fc1cccc(CSc2nnc(-c3ccc4c(c3)CCO4)o2)c1,16
13,CN1C(=O)C(Nc2cc(Cl)c(O)c(Cl)c2)=C(c2ccc(Cl)cc2)C1=O [SB-404321],0
14,CCC(=O)c1c(-c2ccccc2)c2cc(Cl)ccc2c(=O)n1Cc1ccc(C(=O)O)cc1,0
15,COc1cc(Nc2nccc(N3CCC(NC(=O)C(C)c4ccc(Cl)cc4)C3)n2)cc(OC)c1OC (centres unmarked) [GSK1379757],0
16,C[C@@H]1CC[C@H](C(=O)NC2CCCCC2)CN1c1cc(-c2ccc3c(N)n[nH]c3c2)nc(N)n1 [GSK2291363],0
17,COc1ccc(-c2coc3ccc(-c4nnc(SCc5cccc(C#N)c5)o4)cc23)cc1,11
18,CCS(=O)c1ccc(-c2coc3ccc(-c4nnc(C)o4)cc23)cc1 (centres unmarked),5

row,SMILES,%Inh [%]
1,Cc1cc(Nc2nc(-c3cccc(C)n3)nc3ccccc23)ccn1 [GW872411],0
2,COC(=O)c1c(-c2ccccc2)c2cc(Br)ccc2c(=O)n1Cc1ccc(S(C)(=O)=O)cc1,9
3,Nc1nccc2scc(-c3ccc4c(c3)CCN4C(=O)Cc3ccccc3)c12 [GSK2576924],0
4,O=C(NCCNc1ccnc(Nc2ccc(F)cc2)n1)Nc1ccc2c(c1)OCO2 [GSK1379882],0
5,COC(=O)c1c(-c2ccccc2)c2cc(Br)ccc2c(=O)n1Cc1ccc(NC(=O)CCC(=O)O)cc1,5
6,Nc1ncnc2c1ncn2-c1ccc(Cl)cc1 [AH2635],0
7,O=C(Nc1n[nH]c2cc(-c3ccccc3F)ccc12)C1CC1 [SB-733371],9
8,Nc1n[nH]c2nnc(-c3ccccc3)c(-c3ccccc3)c12 [GW554060],0
9,FC(F)(F)c1ccc(-c2ncn(CCCN3CCOCC3)c2-c2ccncc2)cc1 [SB-217780],5
10,COc1ccc(-n2cnc3c(N)ncnc32)cc1 [SKF-97236],21
11,CCC(=O)c1c(-c2ccccc2)c2cc(Cl)ccc2c(=O)n1Cc1cc(C(=O)NC2CC2)n(C)n1,0
12,CCC(=O)c1c(-c2ccccc2)c2cc(Cl)ccc2c(=O)n1Cc1cc(S(C)(=O)=O)n(CCC(C)(C)O)n1,6
13,COC(=O)c1c(-c2ccccc2)c2cc(C)ccc2c(=O)n1Cc1ccccc1,0
14,COc1cc(Nc2ccnc3ccc(C(F)(F)F)cc23)cc(OC)c1OC [GW577382],25
15,COc1ccc(-c2cc3c(C)nc(N)nc3n([C@H]3CC[C@H](OCCO)CC3)c2=O)cn1,0
16,Cc1nnc(-c2ccc3ncn(-c4ccc(S(C)=O)cc4)c3c2)o1 (centres unmarked),13
17,COc1cc2ncn(-c3cc(OCc4ccc(S(C)(=O)=O)cc4)c(C(N)=O)s3)c2cc1OC [GW869979],1
18,CCC(=O)c1c(-c2ccccc2)c2cc(Cl)ccc2c(=O)n1Cc1cc(S(C)(=O)=O)n(CC(N)=O)n1,8
